According to PubChem BioAssay:
The source made the active and inactive calls.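 Rule for the calls, unless noted: active = normalized viability below 100% at a tested concentration; inactive = the rest.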

Columns and labels:
[1] = viability loss with induced miR-34 in A549 – imaging, A549 dox-inducible miR-34, nuclei and caspase counts, primary screen (AID 1347080;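 active = compounds whose cell count with miR-34 switched on is under 0.7 times the count with it off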); conditions: A549 miR-34 inducible, Hoechst nuclei count, 48 h
[2] = MELAS cybrid and Rieske KO viability enhancers – cell-based, MELAS cybrids, Rieske KO mouse fibroblasts, CellTiter-Glo, primary screen (AID 1508586;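 active = mean z-score across replicates of 1.96 or higher in either the MELAS or the Rieske mutant cell line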;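 note: z relative to plate mean and SD of compound and empty wells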); conditions: low glucose
[3] = drug combination growth inhibition, ovarian cancer – cell-based, oncology-focused library, rucaparib conditional, profiling panel (AID 1508598); conditions: patient-derived ovarian cancer cells, CellTiter-Glo viability, 144 h, stronger effect = lower value
[4] = stronger effect = lower value, cell number ratio, induced over uninduced
[5] = measured here: relative caspase fold change +Dox/-Dox
[6] = measured here: total cells with miR-34 induction, stronger effect = lower value
[7] = measured here: total cells without miR-34 induction
[8] = MELAS cybrid survival, CellTiter-Glo 48 h, stronger effect = higher value
[9] = Rieske KO mouse fibroblast survival, CellTiter-Glo 72 h
[10] = at 0.000305 µM, OCI-C5x cells, with rucaparib 10 µM, 100% = cells with rucaparib alone
[11] = at 0.000305 µM, OCI-C5x cells, without rucaparib
[12] = at 0.000305 µM, OCI-P5x cells, with rucaparib 20 µM, 100% = cells with rucaparib alone
[13] = at 0.000305 µM, OCI-P5x cells, without rucaparib
[14] = at 0.00122 µM, OCI-C5x cells, with rucaparib 10 µM, 100% = cells with rucaparib alone
[15] = at 0.00122 µM, OCI-C5x cells, without rucaparib
[16] = at 0.00122 µM, OCI-P5x cells, with rucaparib 20 µM, 100% = cells with rucaparib alone
[17] = at 0.00122 µM, OCI-P5x cells, without rucaparib
[18] = at 0.00488 µM, OCI-C5x cells, with rucaparib 10 µM, 100% = cells with rucaparib alone
[19] = at 0.00488 µM, OCI-C5x cells, without rucaparib
[20] = at 0.00488 µM, OCI-P5x cells, with rucaparib 20 µM, 100% = cells with rucaparib alone
[21] = at 0.00488 µM, OCI-P5x cells, without rucaparib
[22] = at 0.0195 µM, OCI-C5x cells, with rucaparib 10 µM, 100% = cells with rucaparib alone
[23] = at 0.0195 µM, OCI-C5x cells, without rucaparib
[24] = at 0.0195 µM, OCI-P5x cells, with rucaparib 20 µM, 100% = cells with rucaparib alone
[25] = at 0.0195 µM, OCI-P5x cells, without rucaparib
[26] = at 0.0781 µM, OCI-C5x cells, with rucaparib 10 µM, 100% = cells with rucaparib alone
[27] = at 0.0781 µM, OCI-C5x cells, without rucaparib
[28] = at 0.0781 µM, OCI-P5x cells, with rucaparib 20 µM, 100% = cells with rucaparib alone
[29] = at 0.0781 µM, OCI-P5x cells, without rucaparib
[30] = at 0.313 µM, OCI-C5x cells, with rucaparib 10 µM, 100% = cells with rucaparib alone
[31] = at 0.313 µM, OCI-C5x cells, without rucaparib
[32] = at 0.313 µM, OCI-P5x cells, with rucaparib 20 µM, 100% = cells with rucaparib alone
[33] = at 0.313 µM, OCI-P5x cells, without rucaparib
[34] = at 1.25 µM, OCI-C5x cells, with rucaparib 10 µM, 100% = cells with rucaparib alone
[35] = at 1.25 µM, OCI-C5x cells, without rucaparib
[36] = at 1.25 µM, OCI-P5x cells, with rucaparib 20 µM, 100% = cells with rucaparib alone
[37] = at 1.25 µM, OCI-P5x cells, without rucaparib
[38] = at 5 µM, OCI-C5x cells, with rucaparib 10 µM, 100% = cells with rucaparib alone
[39] = at 5 µM, OCI-C5x cells, without rucaparib
[40] = at 5 µM, OCI-P5x cells, with rucaparib 20 µM, 100% = cells with rucaparib alone
[41] = at 5 µM, OCI-P5x cells, without rucaparib

CN(CC(=O)N(Cc1ccc(C2CCCCC2)cc1)c1ccc(C(=O)O)cc1)S(=O)(=O)c1c(F)c(F)c(F)c(F)c1F
0.314: fold change [1, 5]
4130: cell count [1, 7]
active: viability [3, 12] 97.3% | viability [3, 16] 96% | viability [3, 20] 92.6% | viability [3, 21] 97.4% | viability [3, 24] 97.6% | viability [3, 25] 95.6% | viability [3, 28] 93.1% | viability [3, 29] 94.2% | viability [3, 32] 94.9% | viability [3, 33] 95.1% | viability [3, 36] 8.63% | viability [3, 37] 75.3% | viability [3, 38] 3.43% | viability [3, 39] 2.98% | viability [3, 40] 0.394% | viability [3, 41] 0.691%
0.483: z-score [2, 9]
3920: cell count [1, 6]
inactive: fold change [1, 4] 0.95 | z-score [2, 8] 1.94 | viability [3, 10] 114% | viability [3, 11] 111% | viability [3, 13] 102% | viability [3, 14] 115% | viability [3, 15] 111% | viability [3, 17] 102% | viability [3, 18] 119% | viability [3, 19] 111% | viability [3, 22] 118% | viability [3, 23] 112% | viability [3, 26] 126% | viability [3, 27] 116% | viability [3, 30] 115% | viability [3, 31] 111% | viability [3, 34] 114% | viability [3, 35] 107%

OCCOc1ccc(C(=C(CCCl)c2ccccc2)c2ccccc2)cc1
9190: cell count [1, 6]
0.793: fold change [1, 5]
-0.092: z-score [2, 9]
9380: cell count [1, 7]
inactive: fold change [1, 4] 0.979 | z-score [2, 8] -0.333

CC(C)NCCCn1c(Sc2cc3c(cc2I)OCO3)nc2c(N)ncnc21
active: z-score [2, 8] 3.04 | viability [3, 12] 95.1% | viability [3, 13] 94.7% | viability [3, 17] 94.3% | viability [3, 20] 99.8% | viability [3, 21] 98.3% | viability [3, 25] 97.9% | viability [3, 31] 60.7% | viability [3, 32] 15.7% | viability [3, 33] 9.78% | viability [3, 34] 77.5% | viability [3, 35] 33.9% | viability [3, 36] 17.3% | viability [3, 37] 8.78% | viability [3, 38] 15.7% | viability [3, 39] 9.3% | viability [3, 40] 7.34% | viability [3, 41] 6.28%
2580: cell count [1, 6]
2430: cell count [1, 7]
-0.929: z-score [2, 9]
inactive: fold change [1, 4] 1.06 | viability [3, 10] 125% | viability [3, 11] 112% | viability [3, 14] 129% | viability [3, 15] 108% | viability [3, 16] 102% | viability [3, 18] 119% | viability [3, 19] 107% | viability [3, 22] 126% | viability [3, 23] 122% | viability [3, 24] 101% | viability [3, 26] 139% | viability [3, 27] 127% | viability [3, 28] 105% | viability [3, 29] 107% | viability [3, 30] 143%
0.435: fold change [1, 5]

CCCc1ccc(OCC(=O)N(Cc2nc(-c3cccnc3)no2)C(C)C)cc1
0.238: z-score [2, 9]
7990: cell count [1, 7]
active: viability [3, 12] 98% | viability [3, 17] 98.6% | viability [3, 24] 97.5% | viability [3, 32] 98.3% | viability [3, 37] 96.3% | viability [3, 38] 99.7% | viability [3, 40] 93.2%
6670: cell count [1, 6]
inactive: fold change [1, 4] 0.834 | z-score [2, 8] -0.333 | viability [3, 10] 116% | viability [3, 11] 115% | viability [3, 13] 106% | viability [3, 14] 125% | viability [3, 15] 122% | viability [3, 16] 102% | viability [3, 18] 129% | viability [3, 19] 104% | viability [3, 20] 105% | viability [3, 21] 101% | viability [3, 22] 118% | viability [3, 23] 110% | viability [3, 25] 102% | viability [3, 26] 134% | viability [3, 27] 114% | viability [3, 28] 104% | viability [3, 29] 103% | viability [3, 30] 120% | viability [3, 31] 110% | viability [3, 33] 101% | viability [3, 34] 115% | viability [3, 35] 112% | viability [3, 36] 103% | viability [3, 39] 111% | viability [3, 41] 100%
0.57: fold change [1, 5]

COc1cc(-c2ncn(C=CC(=O)OC(C)C)n2)cc(C(F)(F)F)c1
inactive: fold change [1, 4] 0.884 | z-score [2, 8] -0.00249
0.634: fold change [1, 5]
-7.09: z-score [2, 9]
2310: cell count [1, 7]
2040: cell count [1, 6]

CC(C)=CCC[C@](C)(OC1OC(COC2OCC(O)C(O)C2O)C(O)C(O)C1O)C1CC[C@]2(C)[C@@H]1C(O)C[C@H]1[C@@]3(C)CCC(OC4OC(CO)C(O)C(O)C4O)C(C)(C)[C@@H]3CC[C@]12C (stereo not given in full)
7910: cell count [1, 7]
0.0165: z-score [2, 9]
inactive: fold change [1, 4] 0.96 | z-score [2, 8] -0.238
7600: cell count [1, 6]
0.422: fold change [1, 5]

CCOC(=O)c1cnc2ccc(-c3cncc(NS(=O)(=O)c4ccccc4)c3)cn12
0.323: fold change [1, 5]
0.8: z-score [2, 9]
inactive: fold change [1, 4] 0.888 | z-score [2, 8] 0.296 | viability [3, 10] 115% | viability [3, 12] 102% | viability [3, 14] 121% | viability [3, 15] 102% | viability [3, 16] 101% | viability [3, 18] 129% | viability [3, 19] 105% | viability [3, 20] 107% | viability [3, 22] 122% | viability [3, 23] 112% | viability [3, 24] 102%
1860: cell count [1, 7]
1650: cell count [1, 6]
active: viability [3, 11] 99.1% | viability [3, 13] 99.9% | viability [3, 17] 95.7% | viability [3, 21] 94.6% | viability [3, 25] 94.3% | viability [3, 26] 91.1% | viability [3, 27] 74.3% | viability [3, 28] 88.7% | viability [3, 29] 48.1% | viability [3, 30] 69.7% | viability [3, 31] 46.2% | viability [3, 32] 66.1% | viability [3, 33] 23.4% | viability [3, 34] 52.2% | viability [3, 35] 37% | viability [3, 36] 46.2% | viability [3, 37] 13.9% | viability [3, 38] 4.93% | viability [3, 39] 22.5% | viability [3, 40] 14.6% | viability [3, 41] 8.51%
